Only some compounds are listed: those with a hit (about 4% of all), similar ones and a draw of the others.
D1 ag – human D1 receptor agonism | P21728 | HEK293 T-REx D1 cells, calcium flux, agonist mode | activation, % at 2 µM | 360,000 tested, 1% active; further: 0% is about no effect
Target sequence (P21728 whole entry, looked up): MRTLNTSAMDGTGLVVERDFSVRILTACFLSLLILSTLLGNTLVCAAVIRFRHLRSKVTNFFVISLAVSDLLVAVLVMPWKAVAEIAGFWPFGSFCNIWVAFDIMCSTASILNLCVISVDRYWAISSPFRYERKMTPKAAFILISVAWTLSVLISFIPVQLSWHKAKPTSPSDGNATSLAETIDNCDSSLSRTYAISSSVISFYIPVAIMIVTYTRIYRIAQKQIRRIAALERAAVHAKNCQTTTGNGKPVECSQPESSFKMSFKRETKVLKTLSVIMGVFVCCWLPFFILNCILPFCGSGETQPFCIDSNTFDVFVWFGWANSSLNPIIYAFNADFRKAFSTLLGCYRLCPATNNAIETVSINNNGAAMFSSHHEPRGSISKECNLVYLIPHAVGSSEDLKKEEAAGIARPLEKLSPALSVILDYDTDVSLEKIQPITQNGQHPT
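Agonism was scored from calcium flux recorded over 180 s (1 read/s) after pintool compound addition, following a 10-cycle baseline. Cells were inducible force-coupled HEK293 TREx D1, plated overnight at 30 C and loaded with no-wash calcium dye.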
GRP78 ERSR act – ER stress response induction in glioma; U87-MG GRP78 promoter luciferase reporter, 16 h; Potency, µM, inactives show top-dose activation, hits mostly activators; 420,000 tested, 0.02% active; active means well fitted activation curve with a large enough effect; further: potency means the concentration at half of the fitted maximal effect; series mostly up to about 76 µM; % of control where 0% means no effect; nearly all actives have a fitted effect of over 35% in size
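Stably transfected U87-MG glioma cells carrying a GRP78-based luciferase sensor; 16 h compound incubation. Luminescence end-point read 10 min after Bright-Glo addition at room temperature.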
D1 antagonist – blocks dopamine activation of the human D1 receptor | P21728 | HEK293 TREx D1 cells, calcium flux, dopamine EC80; active compounds read low | activity change, negative = inhibition, % at 10 µM | 360,000 tested, 3.2% active; in the data active means activity change below about -30%; further: on the % scale 0 is the no-effect control and ±100 the full control effect
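After overnight tetracycline induction at 30 C, force-coupled D1 HEK293 cells took up a no-wash calcium dye at room temperature. Compounds were added and monitored 180 s, and the response to EC80 dopamine was then recorded.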
TRHR agonist – TRH receptor (human) agonism. activation, % at 2 µM. P34981. 360,000 tested, 0.18% active. TRHR cells, calcium flux fluo-8, FDSS agonist mode; further: 0% is about no effect
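Fluo-8-loaded TRHR cells; 10 s baseline, compound added, kinetic Ca2+ fluorescence read 1/s, agonist mode.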
D1 PAM – potentiators of human D1 dopamine receptor; P21728; HEK293 TREx D1 cells, calcium flux, dopamine EC20 potentiation; potentiation, % at 10 µM; 360,000 tested, 0.036% active; AID 504651; in the data active means potentiation above about 30%; further: 0% is about no effect
TRHR enhancer – TRH receptor (human) allosteric enhancement; P34981; TRHR cells, fluo-8 calcium fluorescence, EC20 TRH enhancement; enhancement, % at 2 µM; 360,000 tested, 0.66% active; AID 493056; in the data active means enhancement above about 30%; further: 0% is about no effect
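Enhancer read-out: after compound pinning and an initial kinetic agonist-mode read, an EC20 of TRH (10 nM final) was injected and fluo-8 calcium signal (Ex 480/Em 530) followed at 1 s/cycle for 100 cycles in TRHR-expressing cells.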
Starred values were filed as active, the others as inactive; ? = inconclusive; nt = no result shown. Unless noted, no stated cut-off is given here; in the data, active means activation above about 30%; inactive means the rest.

SMILES | D1 ag | GRP78 ERSR act | D1 antagonist | TRHR agonist | D1 PAM | TRHR enhancer
O=C(NCCN1CCN(c2cccc(Cl)c2)CC1)Nc1ccccc1C(F)(F)F | 19 | -1% | -43* | -1 | -4 | -3
CC(=O)c1cccc(NC(=O)C(C)n2c(=O)cc(C)c3c(C)nn(-c4ccccc4)c32)c1 (configuration not stated) | 4 | -4% | 4 | 1 | 0 | -6
Cc1ccc(NC(=O)C(=S)NCc2ccco2)cc1 | 5 | 1% | 5 | 0 | -8 | -7
Cc1onc(-c2ccccc2Cl)c1C(=O)NCc1ccccn1 | 3 | -3% | 2 | 0 | 1 | -5
CN(CC(=O)Nc1ccc(Cl)cc1)C(=O)c1ccc(N2CCCC2=O)cc1 | 2 | -2% | -39* | 2 | -7 | 3
O=C(NC(=S)Nc1nc(-c2ccccc2)cs1)c1cccnc1 | 13 | 2% | 0 | 2 | 10 | 6
COc1ccc(NC(=O)NCCN2CCN(c3cccc(Cl)c3)CC2)cc1 | 22 | 0% | -61* | 0 | -8 | -10
CCOC(=O)Cn1nc(C)cc1NC(=O)c1ccncc1 | 5 | 0% | -2 | 0 | -1 | 34*
COc1ccc(S(=O)(=O)Cc2ccc(C(=O)NCCc3ccc(S(N)(=O)=O)cc3)o2)cc1 | 2 | -2% | -35* | 1 | 1 | -2
O=C(CCN1C(=O)C2C3C=CC(C4CC34)C2C1=O)Oc1ccc(Br)cc1 (configuration not stated) | 2 | 1% | -62* | 0 | -10 | -2
CO/C([O-])=N/c1c[n+](-c2ccc(Cl)cc2)no1 | 1 | -2% | 7 | 0 | 1 | -6
COCCN(C(=O)C1CC1)c1nnc(-c2cccc(C)c2)s1 | 6 | 9% | 3 | 0 | 1 | -1
Cc1sc2nc(-c3ccco3)oc(=O)c2c1C | 2 | 3% | 0 | 0 | 2 | -2
CC(C)c1nc2oc3ccccc3c(=O)c2c(=O)n1-c1ccccc1 | 54* | 5% | 2 | 0 | 9 | 1
O=C(c1ccc(Br)s1)N1CCN(c2ncccn2)CC1 | 1 | -4% | 6 | -1 | -3 | -1
CC(=O)NC(CCS(C)(=O)=O)C(=O)Nc1cccc2ccccc12 (configuration not stated) | -2 | -4% | -2 | 0 | 5 | 2
Cc1cc(C)cc(NC(=O)c2nnn(Cc3cc(C)ccc3C)c2N)c1 | 10 | ? | -44* | 4 | 0 | 3
O=C(Oc1ccc(Nc2ncnc3ccccc23)cc1)c1cccnc1 | -1 | 7% | -47* | 1 | -3 | -4
CCN1C(=O)C2(SC(NC(C)=O)=NN2C(C)=O)c2cc(C)cc(C)c21 (configuration not stated) | -2 | -3% | -8 | 1 | -12 | 3
CCn1c(C)c(C)c2cc(C(=O)NCCc3ccco3)ccc21 | -1 | -1% | -12 | 0 | -5 | -4
Cc1ccc(NC(=O)C(=O)NCCN2CCN(C(=S)Nc3ccccc3)CC2)cc1 | 4 | -2% | -34* | -1 | -3 | 0
CCN1CCN(c2ccc(NC(=O)CCc3c(C)nc4c(-c5ccc(F)cc5)c(C)nn4c3C)cc2)CC1 | 6 | -3% | -79* | 0 | -14 | 8
Cc1cc2oc(C(=O)NCc3ccncc3)c(C)c2cc1C | 0 | -3% | -36* | 0 | -2 | 30
Cc1nc2c(-c3ccc(F)cc3)c(C)nn2c(C)c1CCC(=O)Nc1ccccc1 | 2 | 2% | -19 | 1 | -10 | 9
CCOc1ccc2c(c1)c(=O)c(C(=O)c1ccc3c(c1)OCO3)cn2Cc1cccc(F)c1 | 4 | -2% | -2 | 0 | 0 | 5
SMILES | D1 ag | GRP78 ERSR act | D1 antagonist | TRHR agonist | D1 PAM | TRHR enhancer
Cc1noc(C)c1CSc1nnc(-c2ccncc2)n1-c1cccc(Cl)c1C | 7 | -5% | -6 | -2 | -1 | -2
CCOCCCNc1nc2c(C)cccn2c(=O)c1/C=C1\SC(=S)N(C(C)CC)C1=O (configuration not stated) | 114* | 1% | -7 | 21 | 0 | 2
CCN(CC)c1ccc2c(c1)oc(=O)c1c(Cl)cc(=O)oc12 | 142* | -15% | -38* | 75* | -5 | -10
COc1ccc(S(=O)(=O)N2CCOCC2)cc1 | nt | -3% | nt | nt | nt | nt
COc1cc(C(=O)Nc2ccc(NC(=O)c3cccc(Cl)c3)nc2)cc(OC)c1OC | 1 | -3% | -6 | -1 | 0 | 8
Cc1ccc(OCc2nc3ccccc3n2CCOc2ccc(Cl)cc2)cc1 | 41* | -3% | 15 | 4 | 0 | -2
CC(=O)c1sc2nc(-c3cccs3)cc(C(F)(F)F)c2c1N | 180* | 1% | 5 | 41* | 0 | 10
CC1CN(S(=O)(=O)c2ccc(C(=O)OCc3ccc(C#N)cc3)cc2)CC(C)O1 (configuration not stated) | 34* | -3% | 0 | 0 | nt | -3
Cc1cc(C(F)(F)F)n2nc(-c3cnn(C)c3C(F)(F)F)c(Cl)c2n1 | 3 | -3% | -2 | 0 | -2 | -1
O=C(NCc1ccc2c(c1)OCO2)c1nc(S(=O)(=O)Cc2ccccc2)ncc1Cl | 1 | -19% | -28 | -1 | -5 | -5
C/C(N)=C(/C#N)C(=O)COC(=O)c1ccc(O)cc1 | 1 | -1% | -3 | 0 | -2 | -6
COc1cccc(NC(=O)Cc2csc(COc3cccc(C)c3)n2)c1 | 3 | 5% | 5 | -1 | 1 | 2
CSc1nc2nc3c(cc2c(=O)[nH]1)C(O)Oc1ccc(C)cc1-3 (configuration not stated) | 0 | 0% | -29 | 0 | -3 | -1
COc1ccc(-c2noc(N(C)CC(=O)Nc3cccc(C(F)(F)F)c3)n2)cc1 | 6 | -1% | 1 | 1 | -2 | 2
COc1ccc(N2CCN(C(=O)c3ccc(Cl)c(S(=O)(=O)N4CCCC4)c3)CC2)cc1 | 1 | -1% | -34* | -1 | -3 | -6
CN1CCN(C(=O)c2ccc3c(c2)N(C)C(=O)/C(=C/c2cccc(Cl)c2)S3)CC1 | 22 | -5% | -38* | 1 | -7 | -2
Clc1ccc(-c2c(C3=NCCCN3)nnn2-c2ccc(Cl)cc2)cc1 | 10 | -3% | -39* | 3 | -6 | -2
COc1cccc(/C=N/NC(=O)CSc2cccc3cccnc23)c1 | 4 | 4% | 3 | -1 | -10 | -3
CC(C)c1ccc(NC(=O)C2=CC=CN3CCS(=O)(=O)N=C23)cc1 | 14 | -2% | -32* | -1 | -6 | 11
O=S(=O)(Cc1ccccc1)N1CCC(N2CCN(c3ccccc3)CC2)CC1 | 3 | -1% | 1 | 0 | 0 | 1
COc1ccccc1CNC(=O)C1CCN(c2nc3ccc(Cl)cc3[nH]2)CC1 | 2 | 0% | -74* | -1 | 6 | 1
COc1cccc(CNC(=O)c2ccc3nc(N4CCCCC4)sc3c2)c1OC | 0 | -2% | -6 | 0 | -4 | 2
CCCCn1cc(C(=O)c2cc(Br)ccc2O)cc(C#N)c1=O | 31* | -7% | -21 | -1 | -9 | 0

Screening data from PubChem BioAssay.
